Experimental data reported in ChEMBL document CHEMBL4513216, “Probing the Open Global Health Chemical Diversity Library for Multistage-Active Starting Points for Next-Generation Antimalarials” (ACS Infect Dis, 2020).
About 2,100 (3.2%) of roughly 65,000 compounds showed an effect of 50% or more. The median lay at about -52%. The entries come from a sample that favours strong results as a whole.

These molecules were tested on Plasmodium falciparum (assay: Screen against P. falciparum Asexual Blood Stage (ABS), at 5uM). Details: tested at 5 uM.
Type: functional, Dd2

Row | Compound | INHIBITION
1 | CN(C)c1nccc(N(C)C2CCN(CC3CCOC3)CC2)n1 (stereo not given) | -4.08%
2 | CC1=N[C@@]2(CC[C@@H]3CN(CC(C)C)C[C@@H]32)C(=O)N1 | -40.1%
3 | Cc1nc(N)nc(C)c1CC(=O)N1CCCN(CC2CC2)C(C(C)C)C1 (stereo not given) | -198%
4 | c1ccc(OCC2C[C@@H]3[C@@H](C2)OCCN3CC2CCOCC2)nc1 (stereo not given in full) | -60.7%
5 | c1ccc(CN2C[C@@H]3OCCN(CC4CCCO4)[C@@H]3C2)nc1 (stereo not given in full) | -0.326%
6 | CS(=O)(=O)N1CCC(Nc2ccnc3ccc(Cl)cc23)CC1 | 88.6%
7 | O=C(c1cnc(-c2ccccc2)s1)N1CCC2(CC1)OCCO2 | -174%
8 | CC1C(=O)Nc2cccnc2N1S(=O)(=O)c1ccc(C#N)c(Cl)c1 (stereo not given) | -88.9%
9 | Oc1cc(C2CCCCN2Cc2cccs2)nc(-c2ccccn2)n1 (stereo not given) | 85.9%
10 | Cc1cccnc1CN1CCC2(CC(Nc3ccncn3)C2)C1 (stereo not given) | -21.6%
11 | CCc1ccc(-c2cc(C(F)(F)F)nc(N3CCC(N)CC3)n2)cc1 | 82.4%
12 | CCN(C(C)c1cccc(O)c1)S(=O)(=O)c1cccnc1 (stereo not given) | 76.6%
13 | O=C1CC2(CCNCC2)C(=O)N1c1cccc(F)c1 | -155%
14 | CN1CCN(S(=O)(=O)c2ccccc2)Cc2cccnc21 | -41.3%
15 | CN(Cc1nccs1)c1nc(-c2ccccn2)nc2c1CCNCC2 | 83.7%
16 | CC(C)N(C)Cc1cncc2c1CCN(Cc1ccoc1)C2 | -19.3%
17 | CC(C)C(NC(=O)c1ccccc1F)C(=O)N1CCC2(CC1)OCCO2 (stereo not given) | -65.9%
18 | CN1CCC(O)(CNCc2ccc(F)c(C(F)(F)F)c2)CC1 | 83.3%
19 | O=C(Cc1ccccc1Cl)N1CCN(CC(O)COCCO)CC1 (stereo not given) | 58%
20 | Cc1cccc(CN2C[C@H](OCc3ccccn3)[C@H]3COC[C@H]32)n1 | -21.3%
21 | O=C1N(CCc2ccccc2)CCCC1(O)CNCc1ccc(F)cc1 (stereo not given) | 78.1%
22 | CC(C)OC(=O)N1C[C@@H]2CC[C@H]1CN(Cc1cccnc1)C2 | -128%

Row | Compound | INHIBITION
23 | O=C(Nc1cccnc1)[C@H]1C[C@H]2OCC[C@H]2N(CC2CC2)C1 | -67.1%
24 | O=C1Nc2ccccc2C12CCCN(Cc1ccncc1)C2 (stereo not given) | -78.5%
25 | CN(C)[C@@H]1CN(C(=O)Cc2ccc(F)cc2)[C@@H]2CCCO[C@H]12 | -29.9%
26 | COCCN1CCO[C@@H]2CN(Cc3ccccn3)C[C@@H]2C1 | -86.9%
27 | CCC(C)N1CCC(Oc2ccc(C(=O)NCCN(C)C)cc2Cl)CC1 (stereo not given) | 79.7%
28 | NC(=O)N1CC2(CCNCC2)c2cc(Cl)ccc21 | -61%
29 | Cc1cnn(CCNCc2nccn2Cc2ccccc2)c1 | 83%
30 | CC(=O)c1cn(CC(=O)N2CCC3(CC2)OCCO3)c2ccccc12 | -61.4%
31 | CO[C@H]1CCN(C(=O)Cc2ccsc2)[C@@H]2CN(CC3CC3)C[C@H]12 | 19.6%
32 | OCCN1CCN(Cc2cc3c(cc2Br)OCCO3)CC1 | 1.48%
33 | NC1CCN(C2CCN(c3ccc(-c4ccco4)cc3)CC2)CC1 | 80.3%
34 | Cn1ccnc1CN1CC[C@H]2CO[C@H](CNc3ncccn3)[C@H]2C1 | -52.6%
35 | Cc1ccccc1CNC(Cn1cncn1)c1ccccc1 (stereo not given) | -47.8%
36 | CC(C)CCN1CCC2(CNS(=O)(=O)c3cccnc3O2)C1 (stereo not given) | -5.49%
37 | Cc1cnccc1NCCNC1CCN(CC(C)C)CC1 | 80%
38 | CC(C)n1cc(C(=O)NC2CN3CCC2CC3)c2ccccc21 (stereo not given) | -24.9%
39 | O=C(Cc1c[nH]c2ccccc12)N1CCC(Nc2ccccc2)CC1 | -7.04%
40 | CCC(=O)NCC(=O)NCC(C)(C)c1cccc(Br)c1 | 87.2%
41 | Cc1cccc(CN2CC3C[C@]3(NC(=O)c3ccoc3)C2)n1 (stereo not given in full) | -67.9%
42 | CC(=O)C1(c2ccccc2)CCN(C(=O)C2CNCCO2)CC1 (stereo not given) | -81.4%
43 | CN1CCC(c2cncc(N(C)C)n2)CC1 | -19%
44 | O=C(C1CCCO1)N1CCC2(CC1)CNCCO2 (stereo not given) | -75.2%

Row | Compound | INHIBITION
45 | N#Cc1cccc(C(=O)NS(=O)(=O)c2ccc(C#N)c(Cl)c2)c1 | -49.2%
46 | Cc1n[nH]c2c1C(c1ccc(F)cc1)SCC(=O)N2 (stereo not given) | -4.37%
47 | FC(F)(F)c1ccccc1CCC1CCCN(Cc2cscn2)C1 (stereo not given) | 79.6%
48 | CN1C[C@@H]2COC[C@]2(C(=O)NCc2cccs2)C1 | -12.4%
49 | CCC(O)CN1CCN(C(=O)Cc2cc(Cl)ccc2OC)CC1 (stereo not given) | -17.7%
50 | Cc1nc(CN2C[C@@H]3OCCN(c4ncc(F)cn4)[C@@H]3C2)cs1 | 52%
51 | CC(C)(C)n1cc(C2=CCN(CCNC(N)=O)CC2)cn1 | -161%
52 | CCCN(C)CC1CCN(c2ccc(Br)c(C)n2)C1 (stereo not given) | 73.7%
53 | Fc1cccc(F)c1Cn1c(C2CCNCC2)cc2cccnc21 | 80.6%
54 | CN(C)C(=O)[C@@H]1C[C@@H]2CCN(Cc3ccncc3)C[C@@H]2O1 | -19.3%
55 | CC(=O)N1C[C@@H]2CN(Cc3cccnc3)CCO[C@@H]2C1 | -51.9%
56 | c1cc(CO[C@@H]2CC[C@H]3[C@H]2OCCN3CC2CCOCC2)ccn1 | -52.1%
57 | N#Cc1ccc(OC[C@]23COC[C@H]2CN(Cc2nccs2)C3)nc1 | -22.3%
58 | Cc1ccc(CC(=O)N2CCN(CC(O)C(C)(C)C)CC2)cn1 (stereo not given) | -202%
59 | CC(C)(C)n1cc(C2=CCN(CCNC(=O)c3ccccc3)CC2)cn1 | 19.4%
60 | C[C@@H]1CN(C2CCN(c3ccccc3F)CC2)CC[C@]1(C)O | 87.7%
61 | COc1ccc(CC(=O)N2CCN(Cc3ccco3)C[C@@H]2C)cc1OC | -135%
62 | CCN(C)S(=O)(=O)NCC1CCCN(Cc2ccccc2F)C1 (stereo not given) | 74.5%
63 | O[C@@H]1CCN(CC2CC2)[C@H]1Cc1ccccc1 | 63.2%
64 | CC1(C)CC(N(Cc2ccccc2)Cc2ncc[nH]2)CC(C)(C)N1 | 70.3%
65 | CCCn1cc(C(=O)NCCS(N)(=O)=O)c2ccccc21 | -25.6%
